IDE exosite inh: insulin-degrading enzyme (human) exo-site inhibition; purified IDE, FL-6b probe fluorescence polarization; stronger effect = lower value; z-score at 20 µM; 17,000 tested, 6.3% active; AID 1259349;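 active = z-score of -3 or lower, meaning strong loss of probe binding signal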;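 also: His-tagged human IDE residues 42-1019 made in E. coli with 30 nM FL-6b probe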
Active calls of the source: *. This excerpt belongs to a sample that is enriched for hits.

SMILES	IDE exosite inh
CS(=O)(=O)N1CCCCN2[C@H](CO)[C@@H](c3ccc(C#Cc4ccccn4)cc3)[C@H]2C1	-1.77
C[C@@H](O)C#Cc1ccc([C@@H]2[C@H]3CN(CC4CC4)CCCCN3[C@H]2CO)cc1	0.535
COc1ccccc1C#Cc1ccc([C@@H]2[C@@H](C#N)N(C(=O)C3CCC3)[C@@H]2CO)cc1	-4.63*
Cc1ccc(-c2ccc([C@@H]3[C@H](CO)N4C(=O)CN(C(=O)NC(C)C)C[C@@H]34)cc2)cc1	-1.41
CN(C)CC(=O)N1[C@@H](C#N)[C@H](c2ccc(-c3ccccc3F)cc2)[C@@H]1CO	-4.49*
O=C(C1CCOCC1)N1CC(=O)N2[C@H](CO)[C@H](c3ccc(Br)cc3)[C@H]2C1	0.691
O=C(CN1CCOCC1)N1CCCCN2[C@H](C1)[C@@H](c1ccc(Br)cc1)[C@@H]2CO	1.09
COc1ccccc1S(=O)(=O)N(C)C[C@@H]1OCc2ccccc2-c2ccccc2C(=O)N([C@H](C)CO)C[C@@H]1C	-0.361
Cc1ccccc1S(=O)(=O)N1CC(=O)N2[C@H](CO)[C@@H](c3ccc(C#Cc4ccccc4)cc3)[C@@H]2C1	0.0775
O=C(Nc1ccccc1)N1CCCCN2[C@@H](CO)[C@H](c3ccc(C#Cc4cccnc4)cc3)[C@@H]2C1	-5.33*
CCS(=O)(=O)Nc1ccc2c(c1)C(=O)N(C)C[C@@H](OC)[C@@H](C)CN(CC1CCCCC1)[C@@H](C)CO2	-0.358
O=C(Nc1ccc(F)cc1)N1CC(=O)N2[C@H](CO)[C@H](c3ccc(-c4ccc(F)cc4)cc3)[C@@H]2C1	0.297
CCS(=O)(=O)N1CC(=O)N2[C@H](CO)[C@@H](c3ccc(C4=CCCCC4)cc3)[C@@H]2C1	-0.204
O=C(NC[C@H]1N[C@H](CO)[C@@H]1c1ccc(-c2cncnc2)cc1)C1CCC1	0.199
N#C[C@@H]1[C@@H](c2ccc(-c3ccncc3)cc2)[C@@H](CO)N1C(=O)C1CCC1	1.6
CCC(=O)N(C[C@H]1[C@H](c2ccccc2)[C@@H](CO)N1S(C)(=O)=O)C(C)C	5.39
CN(C)CC#Cc1ccc([C@H]2[C@H]3CN(C(=O)CN(C)C)CCCCN3[C@H]2CO)cc1	4.62
Cc1noc(C)c1NC(=O)N1C[C@@H](O)COC[C@H]2O[C@@H](CC(=O)NCC3CC3)CC[C@@H]21	0.61
CC(C)(O)C#Cc1ccc([C@H]2[C@H](CO)N3CCCCN(C(=O)c4cccnc4)C[C@@H]23)cc1	3.73
CN(C)C(=O)c1ccc(-c2ccc(C3[C@@H]4CN(S(=O)(=O)Cc5ccccc5)C[C@H]3N4)cc2)cc1 (stereo partly specified)	-4.17*
COCC(=O)N1CC(=O)N2[C@H](CO)[C@H](c3ccc(Br)cc3)[C@@H]2C1	2.55
CC(=O)NC[C@@H]1[C@H](c2ccc(-c3ccccc3F)cc2)[C@H](CO)N1C(C)=O	2.88
O=C(c1cccnc1)N1CCCCN2[C@@H](CO)[C@H](c3ccc(C#Cc4ccccn4)cc3)[C@@H]2C1	-7.72*
O=C(c1cccnc1)N1CC(=O)N2[C@H](CO)[C@H](c3ccc(/C=C/c4ccccc4)cc3)[C@H]2C1	-16.4*
Cc1cccc(-c2ccc([C@@H]3[C@@H](CO)N4CCCCN(Cc5ccncc5)C[C@@H]34)cc2)c1	-4.88*
SMILES	IDE exosite inh
O=C(Nc1cc(F)ccc1F)N1CC(=O)N2[C@H](C1)[C@H](c1ccc(-c3ccccc3)cc1)[C@@H]2CO	-0.216
CN1CCN(C(=O)C[C@H]2CC[C@@H]3[C@H](COC[C@@H](O)CN3C(=O)Nc3ccc4c(c3)OCO4)O2)CC1	2.23
O=C(c1cnccn1)N1CC(=O)N2[C@H](CO)[C@@H](c3ccc(C4=CCCCC4)cc3)[C@@H]2C1	-1.67
CS(=O)(=O)N1CC(=O)N2[C@H](C1)[C@@H](c1ccc(C#CC3CCCC3)cc1)[C@@H]2CO	2.39
CS(=O)(=O)N1CC(=O)N2[C@H](CO)[C@@H](c3ccc(C#CCc4ccccc4)cc3)[C@@H]2C1	0.316
O=C(CC1CC1)N1CC(=O)N2[C@H](CO)[C@H](c3ccc(-c4cccnc4)cc3)[C@@H]2C1	0.238
O=C(NC1CCC1)[C@@H]1[C@@H](CO)[C@@H]2Cn3c(ccc(-c4ccncc4)c3=O)[C@H]1N2Cc1cocn1	0.365
CCc1cnc(N2[C@H](CO)[C@@H](c3ccc(C#Cc4ccccc4F)cc3)[C@@H]2C#N)s1	-0.233
CC(C)NC(=O)N1[C@H](CO)[C@H](c2ccccc2-c2ccc(F)cc2)[C@@H]1C#N	-1.28
COCC#Cc1ccc([C@H]2[C@@H](CO)N3C(=O)CN(C(=O)c4ccncc4)C[C@H]23)cc1	0.0628
COCC(=O)N1CC(=O)N2[C@H](CO)[C@H](c3ccc(C#Cc4cccc(OC)c4)cc3)[C@@H]2C1	-2.34
O=C(C1CC1)N1CC(=O)N2[C@H](CO)[C@@H](c3ccc(C#Cc4cccc(F)c4)cc3)[C@@H]2C1	-5.67*
O=C(Cc1ccccn1)N1CC(=O)N2[C@H](CO)[C@@H](c3ccc(C#CC4CCCCC4)cc3)[C@H]2C1	-0.35
C[C@@H]1CC=CC[C@@H](c2ccc3c(c2)OCO3)NC(=O)[C@H](C)N(C)C(=O)c2ccccc2O1 (mixture of isomers)	-0.107
COc1ccccc1-c1ccc([C@H]2[C@H](C#N)N[C@@H]2CO)cc1	-12*
COc1ccc(C#Cc2ccc([C@H]3[C@H]4CN(C)CCCCN4[C@H]3CO)cc2)cc1	-0.0839
O=C(C[C@@H]1CC[C@H](NC(=O)c2cccnc2)[C@H](CO)O1)NCc1ccc(Cl)c(Cl)c1	0.463
COc1cccc(S(=O)(=O)N2CCCCN3[C@H](C2)[C@@H](c2ccc(-c4cncnc4)cc2)[C@@H]3CO)c1	0.964
O=C(Nc1ccccc1F)N1[C@@H]2CNC[C@H]1C2c1ccc(-c2ccncc2)cc1 (stereo partly specified)	1.78
CC(C)NC(=O)N1CC(=O)N2[C@H](CO)[C@@H](c3ccc(/C=C/c4ccccc4)cc3)[C@@H]2C1	-3.31*
CC(C)NC(=O)N1[C@@H]2CNC[C@H]1C2c1ccc(-c2cccc(C#N)c2)cc1 (stereo partly specified)	3.93
O=C(Nc1cc(F)ccc1F)N1CCCCN2[C@H](CO)[C@H](c3ccc(C4=CCCCC4)cc3)[C@H]2C1	0.762
N#C[C@@H]1[C@H](c2ccc(C3=CCCCC3)cc2)[C@H](CO)N1C(=O)NC1CCCC1	2.04
O=C(C[C@@H]1CC[C@@H]2[C@H](COC[C@@H](O)CN2C(=O)Nc2ccccc2)O1)NCc1ccccc1F	-0.307
CCCC#Cc1ccc([C@@H]2[C@H](CO)N3CCCCN(S(C)(=O)=O)C[C@@H]23)cc1	-1.57
SMILES	IDE exosite inh
COCC(=O)N1CCC2(CC1)CN(Cc1ccccc1Cl)[C@@H](CO)c1[nH]c3cc(OC)ccc3c12	-3.57*
COCC(=O)N1[C@H](CO)[C@H](c2ccc(-c3ccccc3OC)cc2)C12CN(C(C)=O)C2	-2.97
O=C(c1cccnc1)N1CC(=O)N2[C@@H](CO)[C@@H](c3ccc(-c4ccccc4F)cc3)[C@@H]2C1	0.484
COc1ccc2c3c([nH]c2c1)[C@H](CO)N(C(=O)c1ccc(F)cc1)CC31CCN(S(=O)(=O)c2cccs2)CC1	-1.02
CCCC(=O)Nc1ccc2c(c1)C(=O)N(C)[C@H]1CC[C@H](CC(=O)N3CCCCC3)O[C@@H]1CO2	0.534
O=C(CC1CC1)N1CC(=O)N2[C@H](CO)[C@@H](c3ccc(/C=C/c4ccccc4)cc3)[C@@H]2C1	-1.21
CCCC#Cc1ccc([C@@H]2[C@@H](CO)N3CCCCN(Cc4cncnc4)C[C@H]23)cc1	3.71
